Data: the supplement of paper PMC11732987, “Enantioselective OTUD7B fragment discovery through chemoproteomics screening and high-throughput optimisation” (Communications Chemistry, 2025)

Biological target: T1, USP38 (UniProt Q8NB14)
T1 sequence (whole entry): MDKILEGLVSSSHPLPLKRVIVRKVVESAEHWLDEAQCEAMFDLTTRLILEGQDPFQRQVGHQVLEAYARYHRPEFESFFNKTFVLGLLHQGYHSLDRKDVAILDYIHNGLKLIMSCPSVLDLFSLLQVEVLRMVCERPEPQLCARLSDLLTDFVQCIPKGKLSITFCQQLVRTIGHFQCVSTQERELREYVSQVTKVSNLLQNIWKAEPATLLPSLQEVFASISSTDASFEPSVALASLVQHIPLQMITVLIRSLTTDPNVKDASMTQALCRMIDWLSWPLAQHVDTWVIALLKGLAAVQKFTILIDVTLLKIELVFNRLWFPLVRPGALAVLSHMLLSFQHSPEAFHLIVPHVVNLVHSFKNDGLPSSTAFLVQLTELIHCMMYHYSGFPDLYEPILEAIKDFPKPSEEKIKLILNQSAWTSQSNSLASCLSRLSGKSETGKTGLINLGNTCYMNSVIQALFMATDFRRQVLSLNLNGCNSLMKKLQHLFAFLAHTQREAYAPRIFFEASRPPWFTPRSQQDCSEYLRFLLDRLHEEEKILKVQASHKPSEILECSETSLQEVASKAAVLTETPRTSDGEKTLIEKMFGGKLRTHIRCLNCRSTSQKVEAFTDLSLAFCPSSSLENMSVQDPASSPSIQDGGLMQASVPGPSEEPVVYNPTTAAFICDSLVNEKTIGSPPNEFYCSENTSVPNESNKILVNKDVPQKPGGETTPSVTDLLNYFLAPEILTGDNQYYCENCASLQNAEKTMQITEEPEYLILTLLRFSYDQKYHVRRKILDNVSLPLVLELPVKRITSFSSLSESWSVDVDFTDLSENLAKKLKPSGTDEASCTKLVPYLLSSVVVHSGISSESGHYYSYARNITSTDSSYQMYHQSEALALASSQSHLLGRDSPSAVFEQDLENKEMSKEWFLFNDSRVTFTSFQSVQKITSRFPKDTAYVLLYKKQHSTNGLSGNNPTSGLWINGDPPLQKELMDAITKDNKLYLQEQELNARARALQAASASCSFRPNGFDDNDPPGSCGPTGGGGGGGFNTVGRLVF
Assay: log2 ratio of Biotin-Ahx-Ub-VS probe labelling (fragment/DMSO); higher = less target engagement (more negative = stronger competition), active = hit call of the paper (q ≤ 0.05, log2 ratio ≤ -1)
Conditions: compound concentration: 200 uM; treatment time: 3 h
Description: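 Competitive ABPP in HEK293T cell lysate. Lysates were treated with each chloroacetamide fragment at 200 µM for 3 h, then with Biotin-Ahx-Ub-VS (0.5 µM, 1 h), NeutrAvidin-enriched and analysed by diaPASEF LC-MS/MS. Protein LFQ was median-normalised; average log2 ratio is fragment/DMSO from an unpaired t-test (n=3 treated, n=44 DMSO). Hits: q ≤ 0.05, log2 ratio ≤ -1, unique peptides ≥ 2.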

SMILES	log2 ratio of Biotin-Ahx-Ub-VS probe labelling
O=C(CCl)NCC1CCCO1 (centres undefined)	-0.00745 (inactive)
CC(NC(=O)CCl)c1cccs1 (centres undefined)	-0.0174 (inactive)
N#CC1(NC(=O)CCl)CCCC1	-0.0299 (inactive)
Cc1nnc(NC(=O)CCl)s1	-0.33 (inactive)
O=C(CCl)N1CCCCCCC1	-0.0744 (inactive)
CC1CCCCC1NC(=O)CCl (centres undefined)	-0.0227 (inactive)
CC1CCCCN1C(=O)CCl (centres undefined)	-0.196 (inactive)
Cc1ncsc1CNC(=O)CCl.Cl	0.147 (inactive)
O=C(CCl)NC(C1CC1)C1CC1	-0.124 (inactive)
Cc1cc(NC(=O)CCl)no1	-0.139 (inactive)
CC(C)CN(C(=O)CCl)C1CC1	0.00725 (inactive)
CC1CN(C(=O)CCl)CC(C)O1 (centres undefined)	-0.205 (inactive)
O=C(CCl)Nc1cccc(Cl)c1	-0.568 (inactive)
O=C(CCl)NCc1ccco1	-0.144 (inactive)
CN(C(=O)CCl)C1CCCCC1	0.0172 (inactive)
O=C(CCl)NCC1CCC1	0.000742 (inactive)
Cc1nc(NC(=O)CCl)sc1C	-0.00435 (inactive)
Cc1cccc(NC(=O)CCl)c1	-0.146 (inactive)
O=C(CCl)N1CCCC1=O	-0.1 (inactive)
